Where “and” joins values, the source holds several entries; their conditions need not be identical. Equal entries are not always repeated. The panel holds about 83,000 compounds, 20% with a hit somewhere; the sample as a whole holds those more often.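 Single-concentration screen, 48 h exposure, 96-well plates. Endpoint: percent growth. Below 10 = active.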 Calls of active or inactive are those of the source.
What was measured:
Experiment in all cases: NCI-60 one-dose screen, 48 h (100 = growth as untreated, 0 = no growth, -100 = all killed)
Details in all cases: 10 µM unless noted
SR leukemia = test system: SR leukemia
RPMI-8226 leukemia = test system: RPMI-8226 leukemia
OVCAR-8 ovarian = test system: OVCAR-8 ovarian
OVCAR-5 ovarian = test system: OVCAR-5 ovarian
OVCAR-4 ovarian = test system: OVCAR-4 ovarian
SK-OV-3 ovarian = test system: SK-OV-3 ovarian
IGROV1 ovarian = test system: IGROV1 ovarian
OVCAR-3 ovarian = test system: OVCAR-3 ovarian
HS 578T breast = test system: HS 578T breast
NCI/ADR-RES ovarian = test system: NCI/ADR-RES ovarian

Row | Structure (SMILES) | growth (SR leukemia) | growth (RPMI-8226 leukemia) | growth (OVCAR-8 ovarian) | growth (OVCAR-5 ovarian) | growth (OVCAR-4 ovarian) | growth (SK-OV-3 ovarian) | growth (IGROV1 ovarian) | growth (OVCAR-3 ovarian) | growth (HS 578T breast) | growth (NCI/ADR-RES ovarian)
1 | COC1C(OC(N)=O)C(O)C(Oc2ccc3c(O)c(NC(=O)c4ccc(O)c(CC=C(C)C)c4)c(=O)oc3c2C)OC1(C)C (centres undefined) | 84% (inactive) and 80% (inactive) | 99.5% (inactive) and 80.1% (inactive) | 103% (inactive) | 86.8% (inactive) and 91.4% (inactive) | 111% (inactive) and 98.9% (inactive) | 112% (inactive) and 121% (inactive) | 137% (inactive) and 129% (inactive) | 97.3% (inactive) and 90.6% (inactive) | 89.4% (inactive) and 102% (inactive) | 106% (inactive) and 97.1% (inactive)
2 | CCOC(=O)C1=CC(=O)CC(C)(C)O1 | 82.1% (inactive) and 114% (inactive) | 92.8% (inactive) and 111% (inactive) | 114% (inactive) and 106% (inactive) | 110% (inactive) and 101% (inactive) | 128% (inactive) and 117% (inactive) | 108% (inactive) and 114% (inactive) | 103% (inactive) and 120% (inactive) | 118% (inactive) and 96.9% (inactive) | 117% (inactive) | 96.9% (inactive) and 110% (inactive)
3 | CCn1c2ccc(N(C)C)cc2c2cc(N(C)C)ccc21 | 94% (inactive) | 80.4% (inactive) | 97.3% (inactive) | 99.6% (inactive) | 24.9% (inactive) | 94.8% (inactive) | 107% (inactive) | 5.93% (active) | 107% (inactive) | 98.5% (inactive)
4 | Cc1cc(NC(=O)NC(=O)c2ccccc2N(C)C)ccc1Oc1ncc(Br)cn1 | 11.9% (inactive) and 22.4% (inactive) | -9.68% (active) and 20.4% (inactive) | 51.9% (inactive) | 34.1% (inactive) and 78.5% (inactive) | 15.8% (inactive) and 48.7% (inactive) | 45% (inactive) and 59.9% (inactive) | -12% (active) and 54.7% (inactive) | 0.0582% (active) and 16.2% (inactive) | 23.8% (inactive) and 40% (inactive) | 5.74% (active) and 23.3% (inactive)
5 | COc1ccc(CCN=Cc2ccc(Cl)cc2)cc1OC | 98.5% (inactive) | 108% (inactive) | 104% (inactive) | 119% (inactive) | 110% (inactive) | 112% (inactive) | 105% (inactive) | 115% (inactive) | 106% (inactive) | 106% (inactive)
6 | O=C1CCC(=O)N1CC1CC2CCC1C2 (centres undefined) | 84.7% (inactive) and 78.9% (inactive) | 71.3% (inactive) and 114% (inactive) | 98.8% (inactive) and 96.1% (inactive) | 93.8% (inactive) and 90.8% (inactive) | 91.1% (inactive) and 97.4% (inactive) | -56.3% (active) and 84% (inactive) | 105% (inactive) and 107% (inactive) | 106% (inactive) and 101% (inactive) | 115% (inactive) and 102% (inactive) | 110% (inactive) and 104% (inactive)
7 | Clc1ccc2c(c1)N(C1CCCN(Cc3ccccc3)C1)c1ccccc1S2 (centres undefined) | 16.1% (inactive) | 25.9% (inactive) | 37.9% (inactive) | 73.4% (inactive) | 79.9% (inactive) | 26.8% (inactive) | 43.8% (inactive) | 53.3% (inactive) | 14.4% (inactive) | 24.8% (inactive)
8 | O=C(NC(CSSCC(NC(=O)OCc1ccccc1)C(=O)O)C(=O)O)OCc1ccccc1 (centres undefined) | 67.8% (inactive) and 77.7% (inactive) | 64.7% (inactive) and 95.7% (inactive) | 79.5% (inactive) and 103% (inactive) | 90.9% (inactive) and 99.3% (inactive) | 68.3% (inactive) and 104% (inactive) | 107% (inactive) and 83.5% (inactive) | 73.1% (inactive) and 106% (inactive) | 97.7% (inactive) and 105% (inactive) | 99.9% (inactive) and 104% (inactive) | 97.2% (inactive) and 101% (inactive)
9 | O=C(O)c1c2c(nc3ccccc13)Cc1ccccc1-2 | 94.9% (inactive) and 98% (inactive) | 97% (inactive) and 84.1% (inactive) | 96.3% (inactive) and 96.2% (inactive) | 109% (inactive) and 88.1% (inactive) | 116% (inactive) and 97.6% (inactive) | 99.7% (inactive) and 102% (inactive) | 121% (inactive) and 85.6% (inactive) | 102% (inactive) and 95.6% (inactive) | 94.1% (inactive) and 84.2% (inactive) | 107% (inactive) and 95.7% (inactive)
10 | CN(C=O)c1ccccc1 | 101% (inactive) | 91% (inactive) | 96.6% (inactive) | 100% (inactive) | 85.3% (inactive) | 86.7% (inactive) | 102% (inactive) | 110% (inactive) | – | 97.4% (inactive)
11 | CC(=O)Nc1cscc1NC(C)=O | 90.1% (inactive) | 95.8% (inactive) | 107% (inactive) | 91.9% (inactive) | 100% (inactive) | 103% (inactive) | 99.2% (inactive) | 102% (inactive) | 103% (inactive) | 98.9% (inactive)

Reference: PubChem BioAssay (NCI)
